The values that follow come from PubChem BioAssay AID1628 (Sanford-Burnham Center for Chemical Genomics, 2009).

The structures appear in SMILES notation. About 930 (0.49%) of roughly 190,000 compounds were called active.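 The calls were made as follows: active = z-score of insulin promoter reporter brightness in nuclei below -3 at 5 µM, with at least 500 cells counted; inconclusive = wells with under 500 cells, flagged as toxic or sparse; inactive = the rest.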 Some of the results follow. Results with a measured potency or affinity are listed apart.

A short description of this assay: insulin promoter down-regulators in MIN6 cells, imaging, high-content screening, mouse beta cells (AID 1628). The note with it: MIN6 insulin promoter GFP reporter, at 5 µM, hits give low values.
On to `CCOC(=O)C1=C(N2CCCCC2)c2cc3c(n2C1=O)CCCC3`, for which the z-score is -3.42 (active). In the case of `Cc1ccc(C(=O)NCCn2c(N)c(C#N)c3nc4ccccc4nc32)cc1` it was 4.08 (inactive); in that of `Cc1cc(Cl)cc(C)c1OCCCCn1ccnc1`, -4.53 (active). The same measure for `COc1cc(N=Nc2cccc(S(N)(=O)=O)c2)c2ccccc2c1N`: 5.92 (inactive); for `CC(=O)N1CCc2cc(Br)cc(S(=O)(=O)CCC(=O)Nc3c(C)n(C)n(-c4ccccc4)c3=O)c21`: 2.32 (inactive); for `CN(C)C(=O)CN(c1ccc2c(c1)OCO2)S(C)(=O)=O`: 3.6 (inactive). The same measure for `COc1ccccc1N1C(=O)CC(Sc2n[nH]c(-c3cccc(C)c3)n2)C1=O` (centres undefined): -5.2 (active). In the case of `COC(=O)c1cc2c(-c3ccccc3)c(C)c3ccccn3c-2c1C(=O)OC`, the z-score is 4.22 (inactive). As to `Cc1[nH]n(-c2ccc([N+](=O)[O-])cc2)c(=O)c1C=NCCN1CCN(C(=O)c2ccccc2F)CC1`, the z-score was 4.48 (inactive).

With `COc1ccc2c(c1)oc(=O)c1ccccc12`, the z-score was -0.04 (inactive). In the case of `O=C(OCC(=O)c1ccc[nH]1)c1ccccc1` it was 2.07 (inactive); in that of `Cc1cccc(-c2ncc(CN3CCCC(CO)(Cc4ccccc4C)C3)cn2)c1` (centres undefined), 3.13 (inactive); in that of `COc1ccc(C(=O)c2sc3nc(-c4ccccc4)ccc3c2N)cc1OC`, 5.8 (inactive). `CCN1CCN(C(=O)c2cn(CC)c3ccc(S(=O)(=O)N(C)C)cc3c2=O)CC1`: the z-score is 2.68 (inactive). The same measure for `COc1cccc(C2=N/C(=C\N(C)C)C(=O)O2)c1`: 0.86 (inactive). Turning to `CCOC(=O)C(C)c1nn(C)c(=O)c2ccccc12` (centres undefined), the z-score was -3.52 (active). In the case of `O=C1C=C(c2ccccc2)C[C@H](c2cccs2)[C@H]1n1nnc([N+](=O)[O-])n1` it was -3.36 (active); in that of `COc1ccc(-n2c(SCC(N)=O)nnc2-c2cccnc2)cc1`, 0.75 (inactive); in that of `c1ccc(Cn2nnnc2C(c2ccccc2)N2CCN(c3nc4ccccc4s3)CC2)cc1` (centres undefined), -3.45 (active). With `CC(C)=CCc1c2c(c3occ(-c4ccc(O)cc4)c(=O)c3c1O)C=CC(C)(C)O2`, the z-score is -0.49 (inactive). Regarding `Cc1nc2ncnn2c(N2CCCC(C(=O)Nc3ccc4c(c3)CCC4)C2)c1C` (centres undefined), the z-score is -5.29 (active). `Cc1ccc(/C=N/Nc2ccc3ccccc3n2)o1`: the z-score was -3.22 (active).

Regarding `COCCn1c(C)cc(C(=O)CSc2ncnc3sc4c(c23)CCC4)c1C`, the z-score is -8.03 (active). Take `CCOC(=O)c1c(C)nc2c(c1C)c(=O)oc1ccccc12`: the z-score was 0.62 (inactive). In the case of `O=[N+]([O-])c1ccc(/C=C/C2=NN(c3ccccc3)C(c3ccco3)C2)o1` (centres undefined) it was 12.4 (inactive); in that of `COc1ccccc1NC(=O)c1c(NC(=O)c2ccco2)sc2c1CCC2`, -3.67 (active); in that of `O=[N+]([O-])c1ccc(N2N=C(c3ccco3)CC2c2ccccc2)cc1` (centres undefined), 3.05 (inactive). The same measure for `CN(C)c1ccc(/C=C(/C#N)C(=O)NCc2ccccc2)o1`: 16.1 (inactive); for `O=C(CCC(=O)c1ccc(F)cc1)Nc1cccc(C(F)(F)F)c1`: -5.11 (active). In the case of `CN(C)c1ccc(/C=C2\SC(=O)N(CC(O)Cn3c4ccccc4c4ccccc43)C2=O)cc1` (centres undefined), the z-score is 3.6 (inactive).

Take `COCCCNC(=O)c1c(N)n(/N=C/c2cccnc2)c2nc3ccccc3nc12`: the z-score is -3.07 (active). In the case of `COc1cccc(C(=O)CN2C(=O)C(C)(C)Oc3ccc(C(=O)N4CCCCCC4)cc32)c1` it was 3.58 (inactive); in that of `S=C(N/N=C/c1cccs1)NC1CC2CCC1C2` (centres undefined), -3.1 (active); in that of `CC(=O)c1sc2nc(-c3cccs3)cc(C(F)(F)F)c2c1N`, 14.9 (inactive). In the case of `CC1CCCN(c2nc3c(c(=O)n(C)c(=O)n3C)n2CCSc2nc3ccccc3s2)C1` (centres undefined) it was 3.19 (inactive); in that of `COc1ccc(N=c2oc3cc(O)ccc3cc2C(=O)Nc2ccccn2)cc1OC`, -3.17 (active); in that of `CCOC(=O)C1=C(c2ccccc2)NC(N)=NC1c1ccc(OCc2ccc(Cl)cc2)c(OC)c1` (centres undefined), -3.43 (active). Turning to `COc1ccc(CNc2cc(NCCCO)c([N+](=O)[O-])c3nonc23)cc1`, the z-score is 2.28 (inactive). The same measure for `CCOc1ccc(CN(Cc2ccco2)C(c2cccs2)c2nnnn2C(C)(C)C)cc1` (centres undefined): -3.47 (active); for `O=C(COc1ccccc1)NCCn1ccc2ccccc21`: 1.18 (inactive). Regarding `Cc1ccc(Nc2nc3c([nH]2)c(=O)n(C)c(=O)n3C)cc1`, the z-score was 3.32 (inactive). In the case of `COc1ccccc1OCC(O)Cn1c(=N)n(CCN2CCCCC2)c2ccccc21` (centres undefined) it was -5.05 (active); in that of `CC1=Nc2ccccc2/C1=C/c1sc(=S)n(-c2cccc(C(=O)O)c2)c1O`, 3.2 (inactive). `Cc1[nH]c2ccccc2c1/C=N/Nc1ccc([N+](=O)[O-])cc1`: the z-score was 13.9 (inactive). The same measure for `CC(C)CNC(=O)CSc1nnc(-c2cccc(S(=O)(=O)N3CCCCC3)c2)o1`: 4.75 (inactive). The same measure for `Cc1cccc(NC(=O)C2CCCN(C(=O)NC3CCCCC3)C2)c1C` (centres undefined): -3.03 (active). In the case of `COc1ccc2c(c1)C(C)=CC(C)(C)N2C(=O)CNCc1ccc2c(c1)OCO2` it was -4.43 (active); in that of `COCCn1cc(C(=O)NCc2ccco2)c2c3ccccc3n(C)c2c1=O`, 2.09 (inactive); in that of `COc1ccc(C(=O)Nc2ccc3nc(C)sc3c2)cc1OC`, 1.51 (inactive). Consider `O=[N+]([O-])c1ccc(N/N=C/c2c[nH]c3ccccc23)cc1`, for which the z-score was 3.11 (inactive). In the case of `COc1ccc(Cc2nnc(NC(=O)Cc3cccs3)s2)cc1` it was 3.48 (inactive). With `Cc1sc(-n2c(C)cc(/C=N/n3cnnc3)c2C)c(C#N)c1C`, the z-score was -4.46 (active). The same measure for `Cn1c(/C(C#N)=C/c2ccc(-c3ccc(S(N)(=O)=O)cc3)o2)nc2ccccc21`: 4.53 (inactive); for `CC1CCCC(C)N1C(=O)CSc1nnc(-c2cccs2)o1` (centres undefined): 3.46 (inactive); for `CCCCCOC(=O)Cn1c(N2CCCCCC2)nc2c1c(=O)[nH]c(=O)n2C`: -0.48 (inactive). With `CC(=O)CCc1c(C)c2cccc(C)c2[nH]c1=O`, the z-score was -0.43 (inactive). The same measure for `COc1cccc(-c2cc3nc4c(c(N5CCC6(CC5)OCCO6)n3n2)CCC4)c1`: -3.88 (active); for `Cc1cc(C)c2nc(NNC(=O)c3cc(-c4cccs4)nc4ccccc34)sc2c1`: 3.73 (inactive).

Take `c1ccc(CSc2ccc(-c3ccccn3)nn2)cc1`: the z-score was 4.07 (inactive).
